# Reference: PubChem BioAssay (NCATS)
# Values joined by “and” are separate entries in the source; they are usually repeats but may differ in a detail not shown here. Equal entries are not always repeated. Results filed as inconclusive are left out. Active and inactive are the calls of the source. Unless noted, the call rests on the fitted dose curve; in most records, active means well fitted curve in the direction sought with a large enough effect; inconclusive means small, poorly fitted or top-dose-only effect, or another doubt; inactive means no such curve, though single readings can be large; an effect the other way counts as inactive or inconclusive.
# Legend:
# [1] = qHTS assay for small molecule antagonists of the retinoid-related orphan receptor gamma (ROR-gamma) signaling pathway - cell viability counter screen (AID 720652; active means well fitted curve in the direction sought with a large enough effect in the repeat runs; an effect the other way counts as inactive or inconclusive;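 further: CHO reporter cells with doxycycline-induced ROR-gamma expression; compound exposure lasted 16 hr before ATP read; on the % scale 0 is the no-effect control and ±100 the full control effect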); conditions: RORgamma reporter cell line viability counter screen; series mostly up to 92.2 µM
# Method in brief: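 ATP-based viability readout in the ROR-gamma reporter CHO cells after 16 hr compound exposure under doxycycline induction.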
# [2] = qHTS assay for cell viability of HEK293 cells (AID 743288); conditions: ATP luminescence (CellTiter-Glo), 18 h, stronger effect = lower value; further: on the % scale 0 is the no-effect control and ±100 the full control effect; nearly all actives have a fitted effect of over 50% in size
# Method in brief: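 Steps: plate 2,000 parental HEK293 cells per well; incubate ≥5 h, 37 C; add compounds in DMSO; incubate 18 h, 37 C; add CellTiter-Glo; wait 30 min at room temperature; read luminescence.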
# [3] = qHTS assay for cell viability of the p53RE-bla HCT-116 cell line (AID 743292); conditions: p53RE-bla HCT-116 viability, ATP luminescence, 16 h; series mostly up to 95 µM; further: on the % scale 0 is the no-effect control and ±100 the full control effect; nearly all actives have a fitted effect of over 55% in size
# Method in brief: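 CellSensor p53RE-bla HCT-116 cells, 4,000/well, preincubated 5 h at 37 C, then exposed to compounds in DMSO for 16 h at 37 C. Viability read as CellTiter-Glo luminescence (intracellular ATP) after 30 min at room temperature.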
# [4] = qHTS Assay for Identifying Gametocytocidal Compounds (AID 743244); further: potency means the concentration at half of the fitted maximal effect;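 on max response: on the % scale 0 is the no-effect control and ±100 the full control effect; actives lower the fluorescent signal which means gametocytes are killed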; conditions: P. falciparum 3D7 stage III-V gametocytes, alamarBlue, 72 h; max response: stronger effect = lower value
# Method in brief: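 Viability read-out was resazurin reduction (alamarBlue, 24 h) measured at Ex 525/Em 598 nm. Beforehand, late-stage (III-V) 3D7 P. falciparum gametocytes at 20,000 cells/well were incubated with compound 72 h at 37C under 5% CO2.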
# [5] = qHTS profiling of the MIPE4 collection as inhibitors of Plasmodium falciparum (3D7) proliferation (AID 743344; call rule not given here;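 further: scaled between DMSO vehicle wells and 0.29 µM artemisinin as full inhibition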); conditions: P. falciparum 3D7 in erythrocytes, SYBR Green DNA fluorescence, 72 h; at 9.64 µM (top of the series) unless noted
# Method in brief: (§1)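 Parasite DNA was quantified by SYBR Green I fluorescence (ex 485, em 535 nm) after overnight lysis in saponin/Triton buffer at room temperature. Cultures at 0.3% parasitemia and 2.5% hematocrit were first exposed to compound for 72 h at 37 C; signals were normalised to artemisinin (0.29 uM) and vehicle wells.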
# [6] = qHTS profiling of the MIPE4 collection as inhibitors of Plasmodium falciparum (DD2) proliferation (AID 743345; call rule not given here); conditions: P. falciparum Dd2 in erythrocytes, SYBR Green DNA, 72 h; at 9.64 µM (top of the series) unless noted
# Method in brief: as §1
# [7] = qHTS profiling of the MIPE4 collection as inhibitors of Plasmodium falciparum (DD2) proliferation (Rep 2) (AID 743346; call rule not given here); conditions: P. falciparum Dd2 in erythrocytes, SYBR Green DNA, 72 h; at 9.64 µM (top of the series) unless noted
# Method in brief: as §1
# [8] = qHTS profiling for inhibitors of Plasmodium falciparum (3D7) proliferation (AID 743322; call rule not given here;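 further: infected erythrocytes exposed to compound for 72 h before lysis; 100% = DMSO vehicle wells and 0% = 0.29 µM artemisinin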); conditions: P. falciparum 3D7 proliferation; at 28.7 µM (top of the series)
# Method in brief: as §1
# [9] = qHTS profiling for inhibitors of Plasmodium falciparum (DD2) proliferation (AID 743323; call rule not given here); conditions: lower = more inhibition; at 28.7 µM (top of the series)
# Method in brief: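 1536-well qHTS; infected RBCs 0.3% parasitemia/2.5% Hct final; cpd 72 h 37 C 5% CO2; lysis buffer + SYBR Green I, o/n RT dark; FI 485/535; norm. to 0.29 uM artemisinin and DMSO, plate-stack corrected.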
# [10] = qHTS profiling for inhibitors of Plasmodium falciparum (HB3) proliferation (AID 743324); conditions: Plasmodium falciparum HB3 blood-stage proliferation; at 28.7 µM (top of the series);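 further: 100% = DMSO vehicle wells and 0% = artemisinin-treated control wells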
# Method in brief: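 SYBR Green fluorescence (485 ex/535 em) of lysed cultures, incubated overnight at room temperature in the dark, quantifies parasite DNA. Infected erythrocytes at 0.3% parasitemia and 2.5% hematocrit were exposed 72 h; values normalized to DMSO and 0.29 uM artemisinin controls.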
compound,measurement,setting,value
O=C1C(c2[nH]c3ccccc3c2O)=Nc2ccccc21,outcome,[1],inactive
same,max response,[2],1.4% (inactive)
same,outcome,[3],inactive
Nc1ccc(C(=O)Oc2ccccc2)c(O)c1,max response,[4],-7.01% (inactive)
CCCCOC(=O)c1ccc(N)cc1,outcome,[1],inactive
same,max response,[4],-1.98% (inactive)
same,max response,[2],3.29% (inactive)
same,outcome,[3],inactive
CC[C@H](C)[C@H](N)C(=O)O,max response,[4],-11.6% (inactive)
CC(=O)Nc1ccc(C(=O)O)cc1,outcome,[1],inactive
same,max response,[4],7.86% (inactive)
same,max response,[2],-10.3% (inactive)
same,outcome,[3],inactive
Cc1c(NC(=O)c2cccnc2)c(=O)n(-c2ccccc2)n1C,max response,[4],-5.32% (inactive)
O=c1[nH]c(=O)c2ccccc2o1,max response,[4],-4.26% (inactive)
O=C(CCBr)N1CCN(C(=O)CCBr)CC1,max response,[4],-1.41% (inactive)
CC(=O)NS(=O)(=O)c1ccc(N)cc1,outcome,[1],inactive
same,max response,[4],2.53% (inactive)
same,max response,[2],-3.22% (inactive)
same,outcome,[3],inactive
Cc1c(NC(C)C)c(=O)n(-c2ccccc2)n1C,max response,[4],-2.3% (inactive)
O=C(NCC(O)CO)c1c(I)c(C(=O)NCC(O)CO)c(I)c(N(CCO)C(=O)CO)c1I (stereo not drawn),max response,[4],8.95% (inactive)
O=C(c1ccccc1)C(O)c1ccccc1 (stereo not drawn),outcome,[1],inactive
same,max response,[4],0.61% (inactive)
same,max response,[2],0.203% (inactive) and -6.25% (inactive)
same,outcome,[3],inactive
C[C@]1(Cn2ccnn2)[C@H](C(=O)O)N2C(=O)C[C@H]2S1(=O)=O,max response,[4],9.4% (inactive)
COC(=O)c1ccccc1C(=O)c1ccc(OCCN2CCCCC2)cc1,max response,[4],-9.15% (inactive)
Cc1c(N(C)C)c(=O)n(-c2ccccc2)n1C,outcome,[1],inactive
same,max response,[4],-4.29% (inactive)
same,max response,[2],1.77% (inactive) and -15.3% (inactive)
same,outcome,[3],inactive
CC1CC(OC(=O)c2ccccc2O)CC(C)(C)C1 (stereo not drawn),outcome,[1],inactive
same,max response,[4],-1.2% (inactive)
same,max response,[2],-5.44% (inactive)
same,outcome,[3],inactive
CCCCCCCC(=O)OCC(COC(=O)CCCCCCC)OC(=O)CCCCCCC,outcome,[1],inactive
same,max response,[4],1.43% (inactive)
same,max response,[2],-8.85% (inactive)
same,outcome,[3],inactive
O=C(O)CNC(=O)c1ccccc1I,max response,[4],-0.623% (inactive)
Cc1ncc(CO)c(CN)c1O,max response,[4],6.59% (inactive)
CC(=O)Nc1cccc(O)c1,outcome,[1],inactive
same,max response,[4],5.77% (inactive)
same,max response,[2],-4.32% (inactive)
same,outcome,[3],inactive
O=C1c2cccc(O)c2C(=O)c2c(O)cccc21,outcome,[1],inactive
same,max response,[4],2.37% (inactive)
same,max response,[2],-10.2% (inactive)
same,outcome,[3],inactive
C=CCNC(N)=S,outcome,[1],inactive
same,max response,[4],5.17% (inactive)
same,max response,[2],-7.7% (inactive)
same,outcome,[3],inactive
Nc1c2c(nc3c1CCC3)CCCC2,Potency,[4],11.2 µM (active)
CCCC(O)C(CC)CO (stereo not drawn),outcome,[1],inactive
same,max response,[4],0.642% (inactive)
same,max response,[2],-0.929% (inactive)
same,outcome,[3],inactive
Cc1cc(=O)[nH]c(=S)[nH]1,outcome,[1],inactive
same,max response,[4],4.75% (inactive)
same,max response,[2],-3.4% (inactive)
same,outcome,[3],inactive
CC(=O)Nc1ccccc1,outcome,[1],inactive
same,max response,[4],9.51% (inactive)
same,max response,[2],-0.588% (inactive)
same,outcome,[3],inactive
Cn1c(=O)c2c(ncn2CCO)n(C)c1=O,max response,[4],6.91% (inactive)
Cc1c(I)c(=O)n(-c2ccccc2)n1C,max response,[4],4.77% (inactive)
Cc1cc(C)nc(NS(=O)(=O)c2ccc(N)cc2)n1,outcome,[1],inactive
same,max response,[4],-2.99% (inactive)
same,max response,[2],2.28% (inactive) and -2.43% (inactive)
same,outcome,[3],inactive
COc1ccc(O)cc1,outcome,[1],inactive
same,max response,[4],-2.64% (inactive)
same,max response,[2],-0.79% (inactive)
same,outcome,[3],inactive
CCN(CC)C(=O)c1cccc(C)c1,outcome,[1],inactive
same,max response,[4],18.7% (inactive)
same,max response,[2],4.9% (inactive) and -5.34% (inactive)
same,outcome,[3],inactive
O=C(O)/C=C/c1ccc(Cn2ccnc2)cc1,max response,[4],13.5% (inactive)
CC(=O)OCC(COC(C)=O)OC(C)=O,outcome,[1],inactive
same,max response,[4],41.8% (inactive)
same,max response,[2],2.21% (inactive) and 6.16% (inactive)
same,outcome,[3],inactive
CCCCCC(N)=O,outcome,[1],inactive
same,max response,[4],2.77% (inactive)
same,max response,[2],7.6% (inactive)
same,outcome,[3],inactive
CC(CSC(=O)c1ccccc1)C(=O)N1C[C@@H](Sc2ccccc2)C[C@H]1C(=O)O (stereo partly drawn),max response,[4],2.09% (inactive)
FC(F)(F)C(Cl)Br (stereo not drawn),outcome,[1],inactive
same,max response,[4],-11.3% (inactive)
same,max response,[2],6.13% (inactive)
same,outcome,[3],inactive
Nc1ccc(S(=O)(=O)c2ccc(N)cc2)cc1,outcome,[1],inactive
same,max response,[4],-3.88% (inactive)
same,max response,[2],-5.62% (inactive) and -11.7% (inactive)
same,outcome,[3],inactive
same,"parasite growth, % of DMSO control",[5],91.3%
same,"parasite growth remaining, % of DMSO control (lower = more inhibition)",[6],103%
same,"parasite growth, % of control (lower = inhibition)",[7],101%
CCCCCCCCCCOc1cc2c(=O)c(C(=O)OCC)c[nH]c2cc1OCC,remaining parasite growth % (stronger effect = lower value),[8],0.552%
same,"activity, percent of control",[9],2.1%
same,"parasite growth, % of DMSO control",[5],7.74% [at 28.5 µM]
same,"parasite growth remaining, % of DMSO control (lower = more inhibition)",[6],7.98% [at 28.5 µM]
same,"parasite growth, % of control (lower = inhibition)",[7],14.5% [at 28.5 µM]
CCOc1ccccc1O[C@H](c1ccccc1)[C@H]1CNCCO1,remaining parasite growth % (stronger effect = lower value),[8],89.6%
same,"activity, percent of control",[9],63.9%
same,"remaining proliferation (% of control), lower = more inhibition",[10],47.7%
COc1ccc(NS(=O)(=O)c2ccc(N)cc2)nn1,"parasite growth, % of DMSO control",[5],103%
same,"parasite growth remaining, % of DMSO control (lower = more inhibition)",[6],101%
same,"parasite growth, % of control (lower = inhibition)",[7],141%
